Source: PubChem BioAssay (National Center for Advancing Translational Sciences (NCATS))
This is a sample that favours compounds with a hit; in the whole collection about 1.2% have one here.
hERG WT inh: blocks the wildtype human KCNH2 potassium channel; activity change, % at 1.84 µM; U2OS, BacMam KCNH2, thallium flux FluxOr; active compounds read low; AID 720551; Q12809; hit rate 0.37% among 340,000;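 active means maximum activity change below -70%; inconclusive means maximum activity change between -70% and -50%; inactive means maximum activity change above -50%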
Target sequence (Q12809 whole entry, looked up): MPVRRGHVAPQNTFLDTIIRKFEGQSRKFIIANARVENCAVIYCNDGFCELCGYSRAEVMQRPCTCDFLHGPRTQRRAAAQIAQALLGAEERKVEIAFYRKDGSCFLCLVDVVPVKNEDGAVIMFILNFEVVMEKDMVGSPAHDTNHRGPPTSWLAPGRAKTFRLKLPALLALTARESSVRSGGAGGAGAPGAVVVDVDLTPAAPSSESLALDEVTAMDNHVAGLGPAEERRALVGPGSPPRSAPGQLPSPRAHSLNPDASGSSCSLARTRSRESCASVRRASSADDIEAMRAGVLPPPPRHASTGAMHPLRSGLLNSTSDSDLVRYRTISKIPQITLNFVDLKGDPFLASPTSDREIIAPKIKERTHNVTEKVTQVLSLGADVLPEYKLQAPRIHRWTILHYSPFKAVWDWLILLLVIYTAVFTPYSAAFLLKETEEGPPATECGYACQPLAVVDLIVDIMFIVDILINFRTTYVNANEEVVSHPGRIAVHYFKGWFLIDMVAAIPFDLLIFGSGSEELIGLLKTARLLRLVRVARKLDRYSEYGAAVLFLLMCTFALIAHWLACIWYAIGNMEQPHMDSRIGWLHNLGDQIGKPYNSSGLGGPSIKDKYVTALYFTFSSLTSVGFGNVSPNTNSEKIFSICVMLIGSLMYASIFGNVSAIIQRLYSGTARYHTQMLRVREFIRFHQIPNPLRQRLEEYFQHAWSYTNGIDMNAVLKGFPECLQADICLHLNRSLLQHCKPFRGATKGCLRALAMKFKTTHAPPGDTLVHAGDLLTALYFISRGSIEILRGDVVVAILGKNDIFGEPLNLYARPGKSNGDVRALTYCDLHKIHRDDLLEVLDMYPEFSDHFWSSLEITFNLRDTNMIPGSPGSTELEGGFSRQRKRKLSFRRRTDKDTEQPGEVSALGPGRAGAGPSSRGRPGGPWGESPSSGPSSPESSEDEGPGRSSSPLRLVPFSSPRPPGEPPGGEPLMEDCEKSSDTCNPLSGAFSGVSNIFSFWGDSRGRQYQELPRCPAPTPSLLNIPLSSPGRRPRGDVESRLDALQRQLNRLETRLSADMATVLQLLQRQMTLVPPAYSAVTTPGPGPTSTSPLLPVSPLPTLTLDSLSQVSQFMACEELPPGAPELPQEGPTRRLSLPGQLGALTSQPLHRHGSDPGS
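U2OS cells transduced with wild-type KCNH2 virus are loaded with FluxOr dye for 45 min, and thallium flux is measured in kinetic reads before and after stimulation buffer. Rate constants are normalized to DMSO controls.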
TRPV1 PAM: potentiators of human vanilloid receptor 1 (TRPV1); Q8NER1; TRPV1-expressing cells, Fluo-8 calcium influx, capsaicin EC20 potentiation; potentiation, % at 8.33 µM; hit rate 0.02% among 320,000; in the data active means potentiation above about 80%; inconclusive means between about 30% and that limit
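Cells expressing TRPV1 were dye-loaded with Fluo-8 and read kinetically: 10 s baseline, 3 min after compound (agonist portion), then 2 min after EC20 capsaicin (allosteric enhancer portion). Calcium-bound dye fluorescence at 480/520 nm.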
KCNH2 3.1 inh: inhibitors of human KCNH2 3.1 potassium channel isoform; U2OS KCNH2 3.1, thallium flux FluxOr; active compounds read low; activity change, % (tested at about 1.8 µM); hit rate 0.95% among 340,000;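 active means maximum activity change below -70%; inconclusive means maximum activity change from -70% to -50%; inactive means maximum activity change above -50%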;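 further: thallium influx rate constant from kinetic fluorescence after stimulation buffer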
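Measured as rate of thallium-driven FluxOr signal in transduced U2OS cells carrying the 3.1 channel, read kinetically for 2 min upon stimulation; values are rate constants scaled to DMSO control wells.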
TRPV1 ag: activates the human vanilloid receptor TRPV1; Q8NER1; TRPV1-expressing cells, Fluo-8 calcium influx, agonist mode; activation, % at 8.33 µM; hit rate 0.19% among 320,000; AID 540275; in the data active means activation above about 80%; inconclusive means between about 30% and that limit
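Fluo-8 calcium influx in TRPV1-expressing cells, kinetic read (ex 480/em 520 nm). Compound added and read 3 min for agonist activity, followed by capsaicin at EC20 final and 2 min further read for enhancement.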
Large screens that a line does not name were inactive.

CCCN1CCC(=O)N([C@H](CSc2ccc(Br)cc2)Cc2ccccc2)CC1	hERG WT inh -89.5, KCNH2 3.1 inh -101.0, TRPV1 ag inconclusive
COc1cc(NC(=O)c2ccccc2F)ccc1NC(=O)c1cc2ccccc2o1	KCNH2 3.1 inh -71
COCOCCn1cc(CN2CCS(=O)(=O)N(Cc3ccc(-c4ccc(OC)c(OC)c4)cc3)C(C)C2=O)nn1 (stereo unspecified)	none (no result: TRPV1 PAM, TRPV1 ag)
CCOC(=O)[C@H]1[C@H]2COc3ccc(C)cc3[C@@H]2N2C(=O)c3cc(F)ccc3NC(=O)[C@@]12C	TRPV1 ag 91 (no result: hERG WT inh, KCNH2 3.1 inh)
COC(=O)c1c(NC(=O)CCCC(=O)O)sc(C)c1C	KCNH2 3.1 inh -83.0
O=C(N/C=N/O)C1=NOC(CNc2ncc(C(F)(F)F)cc2Cl)C1 (stereo unspecified)	TRPV1 ag inconclusive
Cc1ccnc(NC(=O)CNC(=O)c2ccc3ccccc3c2)c1	none
Cc1cc(C)c(O)c(NC(=S)NC(=O)Cc2ccccc2)c1	TRPV1 ag 81
CCn1c(N)[n+](CC(=O)Nc2ccc(SC(F)F)cc2)c2ccccc21	KCNH2 3.1 inh -92.4
FC(F)(F)c1cnc(Nc2ccc(N3CCOCC3)cc2)c(Cl)c1	none
Nn1c(SCc2cccc(F)c2)nnc1-c1cccnc1	none
Cc1cc(CN(C)C(=O)CC2C(=O)NCCN2Cc2c(F)cccc2Cl)n[nH]1 (stereo unspecified)	hERG WT inh -79.4
Cc1ccc(-n2cccn2)c(CN2CCCC(C(=O)c3ccc4c(c3)OCO4)C2)c1 (stereo unspecified)	hERG WT inh inconclusive, KCNH2 3.1 inh -94
O=C(C[n+]1cccc(Br)c1)c1cccs1	none
Cc1cn(CC(=O)NCC(c2ccccc2)c2ccccc2)c(=O)[nH]c1=O	none (no result: TRPV1 PAM, TRPV1 ag)
O=[N+]([O-])c1ccc(N2CCN(Cc3ccc4c(c3)OCO4)CC2)nc1	none
Cn1cc(Cl)c(C(=O)N/N=C/c2ccc3c4c(cccc24)CC3)n1	none
Cc1cccc(OCC(=O)Nc2ccc3c(c2)nc(CCN2CCCCC2)n3C)c1	KCNH2 3.1 inh -77.1
Cc1cccc(NC(=O)CSc2nc(=O)n(CCCN3CCOCC3)c3c2CCCC3)c1C	none (no result: TRPV1 PAM, TRPV1 ag)
CCn1nc(C)c(CN2CCC(C(=O)Nc3cccc(-c4cccc(Cl)c4)c3)CC2)c1C	hERG WT inh -94.1, KCNH2 3.1 inh -95.1
O=C(Cn1c(=O)c2c(ncn2Cc2ccccc2)n(Cc2ccccc2)c1=O)NC1CC1	KCNH2 3.1 inh -90.1
O=C(CCCc1ccccc1)N1CCN(C2CCCCC2)CC1	none
Cc1ccc(C(c2nnnn2Cc2cccs2)N2CCN(Cc3ccc4c(c3)OCO4)CC2)cc1 (stereo unspecified)	hERG WT inh -110, KCNH2 3.1 inh -95
CN(CC(=O)N1CCN(Cc2ccccc2)CC1)S(=O)(=O)c1cccc2nsnc12	none
Cc1c(Cl)cccc1-c1ccc(C(=O)N2CCN(c3ccc([N+](=O)[O-])cc3)CC2)o1	KCNH2 3.1 inh -79.7
COc1ccc(OCC(=O)Nc2ccc3c(c2)nc(CCN2CCCCC2)n3C)cc1	KCNH2 3.1 inh -72.4
CN(C)CCN(C(=O)c1ccccc1Cl)c1nc2c(Cl)cccc2s1	none
CCOC(=O)c1ccc2[nH]c3c(c2c1)CCCCC3=O	KCNH2 3.1 inh -167.1
CCN(CC)C(=O)c1cn(C)c(=O)c2cc(OC)c(OC)cc12	KCNH2 3.1 inh -197.6
CC(C)[C@H](NS(=O)(=O)c1ccccc1)C(=O)OCC(=O)N1N=C(c2ccc(Cl)cc2)CC1c1ccco1 (stereo partly specified)	KCNH2 3.1 inh -75
CC(O)(CC(=O)CC(=O)c1ccccc1)c1ccccc1 (stereo unspecified)	none (no result: TRPV1 PAM, TRPV1 ag)
CCCCOc1ccc(C(O)(CCC)CCN2CCOCC2)cc1 (stereo unspecified)	none
O=C(c1ccc(S(=O)(=O)Nc2cccc(C(F)(F)F)c2)cc1)N1CCN(c2ccccc2O)CC1	none
O=C(c1cnsn1)N1CCC(CO)(Cc2ccc(Cl)cc2)CC1	none
OC(COc1ccc(Cl)cc1)CN1CCC(Cc2ccccc2)CC1 (stereo unspecified)	hERG WT inh -93, KCNH2 3.1 inh -125
O=C(NN1C(=O)NC2(CCCCC2)C1=O)c1cc2ccccc2o1	none
N#Cc1sc2nc(C3CC3)cc(-c3ccc(Cl)cc3)c2c1N	KCNH2 3.1 inh -72.1
O=C(c1cc(-c2ccc(Cl)cc2Cl)on1)N1CCOCC1	TRPV1 ag 83.4
O=C(Nc1ccncc1NC(=O)c1cccc([N+](=O)[O-])c1)c1cccc([N+](=O)[O-])c1	none
